A selection: hits, their analogues and other compounds. The true share with any hit is near 1%.
E-sel TNF inh: TNF alpha driven E-selectin expression inhibition | HUVEC TNFa-induced E-selectin immunofluorescence, high content | inhibition, % at 2 µM | 120,000 tested, 0.71% active;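 active = inhibition above the batch mean plus 3 SD, and confirmed as a hit on visual image review, cut at about 43% in these data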;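 note: 0% = TNF-stimulated DMSO wells and 100% = unstimulated control wells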
cytoskel mod: cytoskeleton assembly modification | HUVEC TNFa F-actin phalloidin imaging, high content | inhibition, % at 2 µM | 91,000 tested, 0.18% active | AID 836;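 active = inhibition above the batch mean plus 3 SD and confirmed as a hit by visual image inspection, cut at about 30% in these data, passing the limit was not always enough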
TNFa cytotox: toxic to HUVEC cells under TNF alpha stimulation; HUVEC TNFalpha-stimulated, Hoechst cell count, imaging; cell count reduction, % at 2 µM; 93,000 tested, 0.17% active;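 active = cell count reduction exceeding the screen mean by over 5 SD, scaled to untreated wells per plate, cut at about 78% in these data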;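 note: cells counted after 24 h of TNF alpha exposure following the 1 h pretreatment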
VCAM1 TNFa inh: reduces TNF alpha induced VCAM1 expression in HUVEC; HUVEC TNFa-induced VCAM-1 immunofluorescence, high-content imaging; inhibition, % at 2 µM; 95,000 tested, 0.48% active; AID 802;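 active = inhibition above the batch mean plus 3 SD, with images confirmed as a hit by eye, cut at about 37% in these data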;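 note: 0% = TNF-stimulated DMSO wells and 100% = unstimulated control wells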
The depositor's hits bear a star; . = no result shown.

SMILES | E-sel TNF inh | cytoskel mod | TNFa cytotox | VCAM1 TNFa inh
O=C(Nc1nc2c(s1)COc1ccccc1-2)c1cccs1 | 9 | -2 | -27 | 12
Cc1occc1-c1nnc(SCC(=O)Nc2ccccc2)n1CCc1ccccc1 | 0 | 4 | -4 | -11
COc1cccc(C2CCCN2Cc2nc(CC3CC3)no2)c1 (configuration not stated) | -10 | . | . | .
COc1cc2c3nnc(-c4ccc(F)cc4)c-3cn(Cc3ccccc3)c2cc1OC | 15 | 33* | -12 | 5
Cc1cccnc1Nc1nc(-c2ccc(O)cc2O)cs1 | 2 | . | . | .
O=C(Cc1cccs1)NNC(=S)NC(=O)c1ccc(F)c(F)c1 | 76* | . | . | .
CC1CCCN(c2nc3ccsc3c(=O)s2)C1 (configuration not stated) | 4 | -21 | 91* | 92*
Clc1ccc2c(c1)[C@H]1OCC[C@H]1[C@@H](c1ccco1)N2 | 10 | . | . | .
CN1c2ccccc2C2(C)CCCC3=Cc4cccc([N+](=O)[O-])c4OC312 (configuration not stated) | 69* | . | . | .
Cc1ccc(C)c(NC(=O)CSc2nnc([C@@H](N)Cc3ccccc3)o2)c1 | 62* | 4 | 1 | 3
CCOC(=O)c1cnc2ccc(C(=O)OC)cc2c1Nc1cccc(C(=O)O)c1 | 3 | . | . | .
COc1ccc(-c2nnc(SCC(=O)N3CCCc4ccccc43)o2)cc1OC | -14 | 34* | 7 | -5
COc1cc(/C=N/Nc2snc(SC)c2C#N)ccc1O | . | 5 | -14 | 43*
Cc1cc(C(N)=O)c2cc(Br)ccc2n1 | 8 | -3 | -6 | -17
Cn1nnc(NC(=O)c2ccccc2)n1 | -29 | 0 | -18 | -10
O=C(c1cnccn1)N1CCN(c2ccccc2)CC1 | 59* | -14 | 4 | -2
O=C(O)CCc1ccc(-c2ccc(Br)cc2)o1 | . | -22 | -4 | 12
Cc1ccc(-n2nnc3c(SCC(=O)N4CCN(c5ccccc5)CC4)ncnc32)cc1 | 7 | 3 | -11 | 92*
CCOc1ccc(-n2nc(C(=O)NCCOC)c3ccccc3c2=O)cc1 | 2 | . | . | .
COCCNC(=O)C(c1cccs1)N(Cc1cccs1)C(=O)Cn1nnc2ccccc21 (configuration not stated) | 9 | 32* | 0 | -10
CC(=O)c1cccc(NC(=O)c2cc(-c3ccc(F)cc3)on2)c1 | . | -7 | 73 | 71*
O=C(CCOc1ccccc1)N1CCN(S(=O)(=O)c2cccs2)CC1 | -26 | 2 | -16 | 13
CN(C)S(=O)(=O)c1cc(NC(=O)CSc2nn(-c3ccc(Cl)cc3)c(=S)s2)ccc1Cl | 72* | . | . | .
Cc1[nH]n(-c2ccc([N+](=O)[O-])cc2)c(=O)c1N=Nc1nc2ccccc2s1 | 19 | 6 | -4 | 52*
COCCN(CC(=O)NC1CCCCC1)C(=O)/C=C/C(=O)c1ccc(OC)cc1O | 89* | . | . | .
SMILES | E-sel TNF inh | cytoskel mod | TNFa cytotox | VCAM1 TNFa inh
CCOC(=O)CSc1nc2cc(C(=O)N3CCC(C(N)=O)CC3)ccc2c(=O)n1C1CCCCC1 | -6 | . | . | .
COc1ccc(OCC(=O)Nc2cccc(-c3nc4ccccc4[nH]3)c2)cc1 | -55 | 19 | -6 | 5
CCN1C/C(=C\c2cccc([N+](=O)[O-])c2)C(=O)/C(=C/c2cccc([N+](=O)[O-])c2)C1 | 100* | . | . | .
Cc1ccc(OCc2ccoc2C(=O)O)cc1C | -23 | -7 | -7 | 97*
CCC(C)(C)NC(=O)c1ccc2c(c1)S(=O)(=O)c1ccccc1C2=O | 15 | -19 | 0 | 15
CCC(C)c1ccccc1OCCOCCN1CCCC1 (configuration not stated) | -3 | . | . | .
CCn1cc(C(=O)O)c(=O)c2cc(F)c(N3CCN(C(=O)Nc4ccccc4)CC3)cc21 | -9 | . | . | .
CSc1ccc(-c2cc(=O)c3ccccc3o2)cc1 | 18 | -3 | -20 | 24
COc1ccc(-c2nnc(SCC(=O)N3CCCC3)o2)cc1OC | 4 | . | . | .
CCCCOC(=O)C1[C@H]2C(=O)N(CCc3ccccc3)C[C@]23C=C[C@H]1O3 (some centres not stated) | . | -10 | -12 | 18
CC(C)C(C(=O)O)N1CCS(=O)(=O)CC1 (configuration not stated) | 80* | . | . | .
O=C(Cn1cnc2c(cnn2-c2ccc(Cl)cc2)c1=O)NCCc1ccccc1 | -7 | 44 | -31 | 9
CCOC(=O)C(C)Sc1nc(N)c(NC(=O)c2ccc(OC)c(OC)c2)c(=O)[nH]1 (configuration not stated) | . | 5 | 11 | -10
CC(=O)c1cccc(NS(=O)(=O)N2CCCCC2)c1 | 81* | 1 | 9 | 20
COc1ccc(-n2nc3c(c2NC(=O)c2cc(Br)ccc2Cl)CS(=O)C3)cc1 (configuration not stated) | 83* | -6 | -2 | -6
CCc1nnc(NC(=O)C2c3ccccc3Oc3ccccc32)s1 | -18 | 46* | -16 | -23
CCC(CC)C(=O)NCCCN1CCOCC1 | 18 | . | . | .
COc1ccc(-n2c(C)c3c(OC)cccc(=O)c3c2C)cc1 | 56* | 8 | -3 | -6
CCOc1c(C)cc2[nH]c(CCC(=O)O)nc2c1C | 96* | . | . | .
O=C(CN1CCN(c2ccccc2F)CC1)c1c[nH]c2ccccc12 | 53* | -1 | 12 | 8
CCOC(=O)c1ccc(S(=O)(=O)NC2CCCCCCC2)n1C | -34 | -12 | . | -2
O=C(Cn1ncc2c(=O)oc3ccccc3c21)N1CCC(N2CCCCC2)CC1 | -3 | . | . | .
CCOC(=O)c1nnn(-c2ccc(OC)cc2)c1N | -6 | 6 | 8 | 9
c1cc2c(cc1CN1CCOCC1)OCO2 | 20 | -8 | 3 | -4
C=CCN1C(c2ccccc2)=CS/C1=C(\C#N)c1nnc2n1CCCCC2 | 63* | . | . | .
SMILES | E-sel TNF inh | cytoskel mod | TNFa cytotox | VCAM1 TNFa inh
CCOc1c(Br)cc(CNc2ccc3c(c2)OCCO3)cc1OC | 8 | 23 | 44 | 32
O=S(=O)(Cc1ccccc1Cl)N1CCN(Cc2ccc3c(c2)OCO3)CC1 | -18 | 47* | -25 | 3
CCOc1ccc(NC(=O)N(CCCN2CCOCC2)Cc2cccnc2)cc1 | 2 | 1 | -22 | 5
O=c1c(-c2ccc(Br)cc2)coc2c(CN3CCOCC3)c(O)ccc12 | -9 | 5 | 32 | 62*
CC(C)N1CCc2[nH]c(=S)[nH]c(=O)c2C1 | -19 | . | . | .
CCOC(=O)NCC(C)(C)CNC(=O)OCC | -12 | -10 | -7 | 8
O=C1CCCCCC1C1(O)C(=O)Nc2ccc(Br)cc21 (configuration not stated) | -28 | -6 | -1 | 7
